# PfHsp40 yeast: restores yeast growth despite PfHsp40 toxicity; growth rescue, % at 12.5 µM; S. cerevisiae expressing PfHsp40, growth rescue, ATP luminescence; 340,000 compounds, 0.68% hits; AID 504582; in the data active = growth rescue above about 28%, passing the limit was not always enough;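 note: yeast W303a lacking pdr1 and pdr3 grown in galactose medium; growth measured after three days at 30 °C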
# Mtb hypoxia rep: inhibitors of hypoxia-regulated fluorescent reporter in Mycobacterium tuberculosis; M. tuberculosis hypoxia-regulated fluorescent reporter, fluorescence; fluorescence inhibition, % (no concentration beside the values); 300,000 compounds, 0.1% hits; AID 1159583; in the data active = fluorescence inhibition mostly above about 23%, no sharp cut-off; inactive = mostly below about 17%
# RN4220 kill: S. aureus RN4220 growth inhibition | 330,000 compounds, 0.33% hits | AID 1259311 | OD600, 16 h | inhibition, % (concentration not given with the values); in the data active = inhibition above about 85%;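 note: plate controls were untreated cells for no effect and reference antibiotic for full effect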
# CCHFV vOTU inh: blocks the CCHF virus ovarian tumor domain protease | inhibition, % at 11.5 µM | 370,000 compounds, 0.55% hits | CCHFV vOTU protease, Pep-AMC fluorescence; in the data active = inhibition above about 30%; note: 0% = vehicle wells with enzyme and 100% = no enzyme wells
# ugtP null kill: growth inhibition of S. aureus ugtP deletion strain; S. aureus RN4220 ugtP deletion, OD600 growth, 16 h; growth inhibition, % (no concentration beside the values); 330,000 compounds, 0.54% hits; AID 1259309; in the data active = growth inhibition above about 68%;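 note: plate controls were untreated wells for no effect and antibiotic for full effect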
# Vc quorum ag: induces V. cholerae light production without autoinducers; V. cholerae BH1578 lux reporter, luminescence, 6 h; activation, % at 18.7 µM; 350,000 compounds, 0.16% hits; in the data active = activation mostly above about 9.7%, no sharp cut-off
# Numbers without * were called inactive; i = inactive; nt = no result given. Rows were chosen to be rich in hits. Some 1.7% of all compounds tested hit in one or more screens of this group.
SMILES,PfHsp40 yeast,Mtb hypoxia rep,RN4220 kill,CCHFV vOTU inh,ugtP null kill,Vc quorum ag
O=C(CCC1N=C2c3ccccc3N=C(SCc3ccc(F)cc3)N2C1=O)NCc1ccco1 (stereo not given),0.0,21.3,4.1,-9.1,11.2,-0.3
CC1(C)Cc2c(sc(N=CN3CCOCC3)c2C#N)C(C)(C)N1,nt,-6.5,21.5,nt,15.7,nt
CCc1cc(C(=O)O)c(NC(=O)/C=C/c2ccc(OC)cc2)s1,-1.2,-4.8,7.3,3.6,20.9,i
CCOc1ccccc1OCCCC(=O)Nc1cccc(S(=O)(=O)N2CCOCC2)c1,0.7,26.3*,0.5,-7.8,3.5,-2.1
O=C(CSc1nccc(-c2cccs2)n1)Nc1ccc(F)c(Cl)c1,-0.5,5.2,82.9,14.8,89.0*,-0.2
O=c1[nH]c2ccccc2nc1C=Cc1ccc(Cl)cc1,nt,2.1,3.0,nt,-3.0,nt
C#CCOCCOCCOCCNc1nc(N2CCN(C(=O)CCCCCCCCCCNC(=O)[C@H]([C@@H](C)CC)n3cc(CCCCCN)nn3)CC2)nc(N2CCN(C(=O)CCCCCCCCCCNC(=O)[C@H]([C@@H](C)CC)n3cc(CCCCN=C(N)N)nn3)CC2)n1,69.0*,nt,nt,nt,nt,i
CC(C)(C)C1COC(=O)C(Cc2ccc(F)cc2)CCC=CCC(CC(=O)N(CCO)Cc2ccccc2)C(=O)N1 (stereo not given),nt,2.2,-0.4,nt,2.7,nt
O=C(Nc1cc(Oc2ccc(Cl)cc2)cc([N+](=O)[O-])c1)c1ccco1,352.3*,-7.1,-8.5,2.2,-19.7,-0.3
O=C(NN=Cc1ccc([N+](=O)[O-])o1)c1cc2ccccc2o1,nt,nt,23.8,nt,30.8,nt
COc1cc(C2OCC3C(c4ccc(O)c(OC)c4)OCC23)ccc1O (stereo not given),nt,14.1,7.3,nt,4.8,nt
O=C(C1=CC(c2ccccc2)CC(OCc2ccc(CO)cc2)O1)N1CCN(Cc2ccc3c(c2)OCO3)CC1 (stereo not given),nt,6.2,7.9,nt,6.2,nt
O=C(Nc1nnc(-c2ccccc2)s1)c1ccccc1O,-1.0,6.6,90.7*,0.0,93.5*,i
CC(=O)Nc1cccc(NC(=O)Cc2cccs2)c1,1.2,-0.5,4.9,-1.7,1.9,i
O=C(Nc1ccccc1)Nc1ccno1,1.2,94.5*,1.6,-11.1,-7.0,i
O=C(Nc1nnc(-c2ccc3c(c2)OCCO3)o1)c1ccc(Cc2ccccc2)cc1,-0.4,8.4,98.8*,-7.4,99.6*,-0.2
CON=CC(=NNc1cc(OC)cc(OC)c1)C(=O)c1ccccc1,nt,3.3,-6.6,nt,-1.6,nt
Cc1cccc(NC(=S)NC2CCCC2)n1,113.2*,2.0,4.2,7.2,-1.7,-0.2
NC(CN1CCCC1=O)=NO,nt,-1.0,3.5,nt,2.7,nt
CC(C)CC(CO)NC(=O)CCC(NC(=O)OC(C)(C)C)C(=O)N(Cc1ccccc1)Cc1ccccc1 (stereo not given),nt,6.6,4.2,nt,-14.4,nt
CC1CN(C(C)CO)C(=O)c2cc(NC(=O)CCCCCC(=O)Nc3ccccc3N)ccc2OC1CN(C)Cc1ccccc1 (stereo not given),nt,-4.3,3.0,nt,0.1,nt
COc1ccccc1C(=O)Nc1nnc(-c2ccccc2)s1,1.1,-3.7,0.4,-10.4,-23.2,i
Clc1nssc1=Nc1ccc(Br)cc1,-0.9,10.4,6.7,0.7,11.7,i
N#CC(=Cc1ccc(Oc2ccc(C(F)(F)F)cc2[N+](=O)[O-])cc1)c1nc2ccccc2[nH]1,nt,-23.9,-8.3,nt,-38.7,nt
CCn1cc(C(=O)O)c(=O)c2cc(F)c(N3CCN(C(=S)NC(=O)c4ccccc4C)CC3)cc21,0.3,20.9,99.9*,5.5,99.7*,-0.6
SMILES,PfHsp40 yeast,Mtb hypoxia rep,RN4220 kill,CCHFV vOTU inh,ugtP null kill,Vc quorum ag
O=C1CCCC=CCC(CC(=O)N(CCO)Cc2ccccc2)C(=O)NC(c2ccccc2)CO1 (stereo not given),nt,4.1,3.7,nt,-1.7,nt
COC(=O)c1cccc(C23CC4(C2)C(CN(Cc2ccc(-c5ccccc5)cc2)C4c2ccccc2)C3c2ccc(C(F)(F)F)cc2)c1 (stereo not given),nt,18.5,6.4,nt,3.4,nt
O=S1(=O)[C@H]2C[C@@H]3C=C[C@@]2(CN1Cc1cccc(F)c1)O3,65.7*,nt,nt,0.1,nt,i
Fc1cccc(COc2ccccc2CNc2ccccc2)c1,5.1,12.6,-4.3,-5.3,16.7,-0.2
COc1c2c(c3c(c1OC)c(=O)c1ccccc1n3C)OCO2,0.4,9.9,-4.3,22.0,-5.1,i
CC(=O)C(=NNc1ccc(Cl)cc1)Sc1nnc(-c2ccccc2)n1-c1ccccc1,nt,10.7,6.9,nt,0.4,nt
COc1cc2cc(CN(Cc3nnnn3Cc3ccco3)C3CCCCC3)c(=O)[nH]c2cc1OC,-0.4,4.4,0.6,-4.6,-14.8,33.3*
Cc1ccc2nc(/C(C#N)=C\c3ccc(N4CCOCC4)o3)[nH]c2c1,0.2,nt,2.8,1.2,6.1,i
CN1CCN(Cc2c(O)ccc3occ(C(=O)c4ccccc4)c23)CC1,-1.0,13.6,2.3,7.2,9.7,-3.2
COC(=O)C1=C(c2c(C)noc2C)CC2CCC1N2C(=O)N1CCCC1 (stereo not given),nt,14.1,2.1,nt,5.3,nt
CSc1nc2ccc(NC(=O)c3cccs3)cc2s1,158.0*,-7.7,1.4,3.8,58.9,-5.6
CS(=O)(=O)c1ccc([C@@H](O)[C@@H](CF)NC(=O)C(Cl)Cl)cc1,-0.1,nt,nt,-6.8,nt,-1.1
COc1ccc(/C=C2\SC(=S)N(NS(=O)(=O)c3ccccc3)C2=O)c(OC)c1,-0.1,4.6,69.2,6.1,91.5*,-5.6
CC(=O)C(=NNc1ccc(Cl)cc1Cl)Sc1cccc2cccnc12,nt,8.0,5.7,nt,85.0*,nt
CC(=O)C(C(C)=O)c1c(Cl)c(O)c(O)c2c(C(=O)c3ccccc3)coc12,51.2*,nt,nt,5.2,nt,i
CCN1CCN(c2ccc(NC(=O)c3ccc([N+](=O)[O-])o3)cc2Cl)CC1,-0.2,11.5,99.9*,1.9,99.4*,0.4
O=C(NN=Cc1cccc([N+](=O)[O-])c1)c1ccc(Br)cc1,nt,-0.1,0.1,nt,-5.7,nt
Cc1nn(-c2ccccc2)c2sc(C(=O)OCc3nnc(-c4ccccc4)o3)cc12,1.3,nt,1.6,4.1,-13.2,22.2*
O=[N+]([O-])c1ccc(C=Nn2c(-c3ccccc3)n[nH]c2=S)cc1,nt,9.3,8.7,nt,5.3,nt
O=C(c1ccccc1NS(=O)(=O)c1ccccc1)N1CCCCCC1,-1.1,16.2,4.7,16.2,-1.9,-0.8
O=C(Nc1ccc(Cl)c(Cl)c1)Nc1ccc(Br)cc1F,15.1,2.5,100.4*,3.5,99.3*,-3.6
CC(=O)C1=C(c2cccc([N+](=O)[O-])c2)N(C(C)=O)n2c(C)nnc2S1,82.4*,-7.2,-0.2,-2.4,12.1,-2.2
COc1ccc(CNc2nc3nc(C)c(Cl)c(=O)n3[nH]2)cc1,-1.3,23.3*,3.4,-12.7,9.6,-0.1
COc1cccc(NCc2cc3c(C(C)(C)C)nn(-c4ccccc4)c3[nH]c2=O)c1,-0.4,5.9,-6.7,4.0,1.4,i
COc1cnc(-c2ccccn2)nc1Sc1ccc(C)cc1,358.7*,19.9,4.4,1.6,1.4,i
CCCCC#Cc1cncc(C(=O)NN=Cc2ccccc2)c1,nt,-5.9,3.9,nt,0.5,nt
CC(C)(C)OC(=O)NN=C(c1ccc(O)cc1)c1ccc(O)cc1,15.4,11.3,99.2*,-11.8,98.7*,4.5
O=C(NC(=S)Nc1ccc(N2CCOCC2)cc1)c1ccc2c(c1)OCCO2,0.7,nt,1.1,6.6,34.0,i
